# Assay results taken from PubChem BioAssay AID686978 (National Center for Advancing Translational Sciences (NCATS), 2013).
# The campaign covered roughly 420,000 compounds. About 64,000 (15%) were called active. About 27% were inconclusive and are not listed. Not all results are given here. Values without a mark were called inactive. The call rests on the fitted dose curve; in most records, active means well fitted inhibition curve with a large enough effect; inconclusive means small, poorly fitted or top-dose-only effect; inactive means flat fitted curve, though single readings scatter.
# Test: qHTS for Inhibitors of human tyrosyl-DNA phosphodiesterase 1 (TDP1): qHTS in cells in absence of CPT; further: nearly all actives have a fitted effect of over 55% in size
# Conditions: DT40 Tdp1-/- hTDP1 cells, no CPT, ATP luminescence, 48 h; activity change, negative = growth inhibition: at 46.2 µM (top of the series)
# Procedure, shortened: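 Cells were dispensed at 400 per well, compounds added by pin tool, plates incubated ≥48 hr at 37 °C, then CellTiter-Glo added for 30 min at room temperature before luminescence reading. Line: DT40 Tdp1-/- complemented with hTDP1; camptothecin omitted.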
# On the % scale 0 is the no-effect control and ±100 the full control effect; potency means the concentration at half of the fitted maximal effect.
SMILES,"activity change, negative = growth inhibition [%]",Potency
CCOC(=O)c1cnc(COc2ccccc2Cl)[nH]c1=O,-9.74,
Cc1cc(NC(=O)c2ccccc2C)no1,6.48,
CN(CC(=O)NCCc1ccc(S(N)(=O)=O)cc1)CC(=O)Nc1ccc(Cl)cc1,-18,
Cc1ccc(CN(C)C[C@@H]2OCc3cnnn3CCCC(=O)N([C@@H](C)CO)C[C@H]2C)cc1,-26.1,
COc1ccc(-c2cc(C(F)(F)F)nc(S(C)(=O)=O)n2)cc1OC,,5.17 µM (active)
COc1cc(OC)cc(C2=Cc3ccccc3C(CC(=O)c3ccco3)N2c2ccc(-c3cnc(OC)nc3)cc2)c1 (stereo unspecified),-20.1,
O=C(Cc1ccc([N+](=O)[O-])cc1)Nc1ccc(C(=O)N2CCOCC2)cc1,-10.5,
COc1cccc(-c2cc(NCCc3c[nH]c4ccc(OC)cc34)ncn2)c1,,23.1 µM (active)
O=C(CSc1nccc(=O)[nH]1)Nc1ccc(N2CCOCC2)c(Cl)c1,-14.9,
COc1ccc(-n2ncc3c2CC(C)(C)CC3NC(=O)CCc2c(C)nn(C)c2C)cc1 (stereo unspecified),-3.17,
CC(=O)Nc1ccc(NC(=O)COc2ccccc2C(=O)Nc2cccc(Cl)c2Cl)cc1,-19.4,
Cc1c(O)cc(O)c2c(=O)c(-c3ccc(O)cc3)coc12,-10.6,
CCOC(=O)CSc1nnc(CNc2nc(-c3ccccc3)cs2)n1C,-0.54,
O=C(CC(NCCN1CCOCC1)C(=O)O)Nc1cccc(Cl)c1 (stereo unspecified),0.483,
CCOC(=O)Cc1ncccc1C(=O)Nc1ccc(OC(F)(F)F)cc1,,14.6 µM (active)
CC(C)(C)NCc1cc(Br)ccc1OC1CCCC1,,16.4 µM (active)
CC(C)c1ccc(NS(=O)(=O)c2cn(C)c(=O)n(C)c2=O)cc1,-14.9,
Cc1nc2ccc(S(=O)(=O)NCC(=O)O)cc2s1,-26.2,
O=C(COC(=O)Cn1[nH]c(=O)c2ccccc2c1=O)Nc1c(Cl)cccc1C(F)(F)F,-0.552,
CC1CCCN(CC(O)COCc2ccccc2)C1 (stereo unspecified),0.169,
Cc1[nH]n(-c2cccc(Cl)c2)c(=O)c1-c1ccc(Cl)cc1,,16.4 µM (active)
CC(C)(CNC(=O)c1cc(=O)[nH]c2ccccc12)N1CCOCC1,-4.44,

SMILES,"activity change, negative = growth inhibition [%]",Potency
COc1ccc(OC)c2[nH]c(=O)c(CCNC(=O)C(=O)c3c[nH]c4ccccc34)cc12,,7.31 µM (active)
COc1ccc(-n2c(CNC(=O)c3cc(C(F)(F)F)ccc3Cl)nnc2SC)cc1,-15.9,
CSc1n[nH]c(=S)n1N,-6.87,
COCCNC(=O)c1ccccc1-c1nc(-c2ccccc2Cl)no1,-25.9,
COc1ccc(OC)c(S(=O)(=O)N(C)CC(=O)N2CCN(c3ccccc3)CC2)c1,-2.97,
O=C(NC(=S)NC1CCSC1=O)c1ccccc1F (stereo unspecified),-106,
Cn1c(=NC(=O)C2CC2)sc2cc(F)cc(F)c21,1.11,
Cc1cc(C)n(-c2nnc(N3CCN(c4ccccc4)CC3)nn2)n1,-18.2,
O=C(O)/C=C/c1ccc2c(c1)OCCO2,2.37,
CC(C)OC(=O)c1c(NC(=O)c2ccco2)sc2c1CCCC2,2.44,
O=C(CN1CCc2cc3c(cc2C1)OCCCO3)Nc1ccccc1,,25.9 µM (active)
Clc1ccc(Cl)c(Oc2ccc(Oc3nc(Cl)ccc3Cl)cc2)n1,-14.1,
CC(C)C(c1nnnn1C1CCCC1)N1CCN(c2ccccc2F)CC1 (stereo unspecified),,18.4 µM (active)
O=C(Cc1ccccc1)NCC1OCCc2ccccc21 (stereo unspecified),-8.35,
CCC(C)(C)n1nnnc1C(c1ccc(OC)c(OC)c1)N1CCN(C(=O)c2ccco2)CC1 (stereo unspecified),1.91,
CC(=O)N1CCC2(CCCN(Cc3ccccc3)C2)CC1,-18.3,
OCCN1CCN(C(=S)c2ccc(-c3ccccc3)cc2)CC1,-17.2,
COc1ccc(N2C(=O)CC(Nc3ccc(F)cc3)C2=O)c([N+](=O)[O-])c1 (stereo unspecified),-3.43,
Nc1ncnc2c1ncn2[C@@H]1O[C@H](C(=O)N2CCSC2)[C@@H](O)[C@H]1O,-25.8,
Cc1c(Cl)cnc(NC(=O)COC(=O)c2ccc(S(=O)(=O)NCc3ccco3)cc2)c1Cl,-8.95,
CCOC(=O)N1CCN(C(=O)Cc2ccc(-n3c(=S)[nH]c4ccccc4c3=O)cc2)CC1,-15.2,
COc1ccc(CN2CCc3nc(Nc4ccccc4)ncc3C2)c(OC)c1OC,,20.6 µM (active)

SMILES,"activity change, negative = growth inhibition [%]",Potency
Cc1ccc(S(=O)(=O)N(Cc2cccc([N+](=O)[O-])c2)C(=O)N2CCN(C)CC2)cc1,-4.4,
Cc1ccc(S(=O)(=O)N2CCOCC2)cc1NC(=O)c1ccncc1,-13.4,
CN1CCN(CCNC(=O)Nc2ccccc2[N+](=O)[O-])CC1,1.69,
Cc1occc1-c1nnc(SCC(=O)NC2CCCCC2)o1,-27.7,
CC(C)[C@@H]1NC(=O)c2cc([N+](=O)[O-])cc(I)c2NCCC[C@@H](C(=O)NC(CC(=O)O)C(N)=O)NC(=O)[C@H](CO)NC1=O (stereo partly specified),5.19,
O=C(CNC(=O)COc1ccccc1)NCCc1ccccn1,5.28,
Cc1ccc(N2C(=O)C3C(c4ccccc4)(C2=O)C3(c2ccccc2)c2ccccc2)cc1 (stereo unspecified),,13 µM (active)
COc1ccc(CNC(=O)c2cc(=O)c3c(C)cc(C)cc3o2)cc1,-23.3,
Cc1cc(=O)n(C)c(=O)n1CCCNc1ccccc1,-23.9,
CC1CCCN(CC(=O)Nc2cc(Cl)ccc2Oc2ccccc2)C1 (stereo unspecified),,16.4 µM (active)
N#Cc1ccc(OCC(=O)Nc2nc(-c3ccccn3)cs2)cc1,,1.64 µM (active)
CCOC(=O)/C(C#N)=C/c1ccc(OCC(=O)Nc2ccccc2)c(OC)c1,-0.871,
CCN1CCN(c2cc(C)c3cc(NC(=O)c4cc(Cl)ccc4OC)ccc3n2)CC1,,4.11 µM (active)
CC(=O)c1ccccc1NC(=O)C1CC(=O)N(c2ccc3c(c2)OCCO3)C1 (stereo unspecified),-13.3,
CCc1cc2c(N3CCN(c4nnc(CC)s4)CC3)ncnc2s1,,8.2 µM (active)
COc1ccc(/C=C/c2noc(-c3ccccc3OC(C)=O)n2)cc1,-13.5,
Cc1cc2nn(-c3ccc(Cl)cc3)nc2cc1NC(=O)C(C)C,-7.99,
C#CCNc1ccc(C(=O)OCC)cc1,-31.1,
Nc1nc(SCC(=O)NNc2c(Cl)cc(Cl)cc2Cl)n[nH]1,-10,
CC(C)N(C(=O)Cn1cc(S(=O)(=O)CC(=O)N2CCOCC2)c2ccccc21)C(C)C,15.3,
Cc1ccc(S(=O)(=O)c2nc(NCCCn3ccnc3)sc2Cl)cc1,,20.6 µM (active)
COc1ccc(C(=O)c2oc3ccccc3c2NC(=O)COc2cccc(C)c2)cc1,-5.81,
